{"source": "PubChem BioAssay (NCI)", "note": "“And” between values parts separate entries of the source, which are not always exact repeats. Identical values can stand only once. This is part of a sample that, as a whole, favours compounds with a hit. Of some 83,000 tested, about 20% had one in any assay.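 Treatment: one concentration, 48 hours, 96-well format. Scoring: percent growth, with anything below 10 considered active.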 A number with no mark means an inactive call. The source made the active and inactive calls."}
{"system": "KM12 colon", "test": "NCI-60 one-dose screen, 48 h (100 = growth as untreated, 0 = no growth, -100 = all killed)", "settings": "10 µM", "procedure": "(§1) Growth inhibition of the KM12 human tumor cell line is measured as a screen for anti-cancer activity. Cells are grown in 96 well plates and exposed to the test compound for 48 hours. Compounds are tested at a single concentration, which is 10^-5 M for most compounds. The reported endpoint is percent growth (GI% or GIPRCNT), where numbers from 0 - 100% represent growth inhibition, and numbers from -100% - 0 represent cell death. For example, a value of 40 represents 60% growth inhibition. A value of 0 means no net growth occurred over the course of the experiment. A value of -40 indicates 40% of cells at the beginning of the experiment died by the end of the experiment. A value of -100 means all cells are dead at the end of the experiment.\n(§2) NCI-60 Human Tumor Cell Lines Screen was performed using the standard one-dose NCI protocol, which is described in more detail at https://dtp.cancer.gov/discovery_development/nci-60/default.htm.\n(§3) Compounds with GIPRCNT values below 10 were considered active. Activity score was based on GIPRCNT using the following formula: […]\n(§4) Score is 0 for GIPRCNT values of 100 or above, 50 for GIPRCNT values of 0, and 100 for GIPRCNT values of -100."}
{"smiles": "O=C(O)c1c(Cl)c(Cl)c(Cl)c(Cl)c1-c1c2cc(I)c(=O)c(I)c-2oc2c(I)c(O)c(I)cc12", "growth": "102% and 99.9% and 104%"}
{"smiles": "COc1ccc(-c2cscc2N)cc1", "growth": "69.6%"}
{"smiles": "CN(C)C(=O)c1ccc(SC(=S)NCc2ccccc2)cc1", "growth": "102%"}
{"system": "KM12 colon", "test": "NCI-60 one-dose screen, 48 h (100 = growth as untreated, 0 = no growth, -100 = all killed)", "settings": "10 µM unless noted", "procedure": "as §1, §2, §3, §4"}
{"smiles": "COc1ccccc1/C=C\\C(=O)c1ccccc1", "growth": "29.5%"}
{"smiles": "CCC(CC)COC(=O)c1ccc(O)c(O)c1", "growth": "61.3%"}
{"smiles": "O=C1N[C@H]2[C@H](CS[C@H]2CCCCC(=O)N(CCP(c2ccccc2)c2ccccc2)CCP(c2ccccc2)c2ccccc2)N1", "growth": "59.9%"}
{"smiles": "NC(=S)N/N=C\\c1nccc2c(C(F)(F)C(F)(F)C(F)(F)F)cccc12", "growth": "14.2%"}
{"smiles": "NC(=O)/C=C/C(=O)c1c(Cl)cccc1Cl", "growth": "-51.4% (active)"}
{"smiles": "CCC1OC(OC)C=CC1=O", "note": "(stereo not given)", "growth": "99.7%"}
{"smiles": "O=C(CC1(O)C(=O)Nc2c(Cl)ccc(Cl)c21)c1ccc(Cl)cc1Cl", "note": "(stereo not given)", "growth": "102%"}
{"smiles": "NC(N)=N/N=C/c1ccc([N+](=O)[O-])o1", "growth": "82.3%"}
{"smiles": "O=C(O)c1ccc2c3c(ncnc13)-c1ccccc1C2=O", "growth": "46.5%"}
{"smiles": "O=C(O)C1C2CC3C(OC(=O)C31)C2Br", "note": "(stereo not given)", "growth": "108% and 106%"}
{"smiles": "CC(=O)C(=Cc1ccc(C=C(C(C)=O)C(C)=O)cc1)C(C)=O", "growth": "-43.7% (active)"}
{"smiles": "O=[N+]([O-])c1ccc2c(N=Nc3ccc4ccccc4c3O)c(O)cc(S(=O)(=O)O)c2c1", "growth": "95.6%"}
{"smiles": "Oc1c(Cl)cc(Cl)c2cccnc12", "growth": "54.2% and 52.3%"}
{"smiles": "CCOC(=O)c1c(C)[nH]c(CO)c1C", "growth": "94.2%"}
{"smiles": "CCCCCC(CCCCC)C(=O)O", "growth": "109%"}
{"smiles": "O=C(Nc1ccccc1)Oc1c(Cl)c(Cl)c(Cl)c(Cl)c1Cl", "growth": "100% and 97.5%"}
{"smiles": "COc1ccccc1OC(=O)Oc1ccccc1OC", "growth": "107% and 98%"}
{"smiles": "O=Nc1ccccc1N=O", "growth": "91.3%"}
{"smiles": "Cc1ccc2nc(C[n+]3ccc4ccccc4c3)ccc2c1", "growth": "56.4%"}
{"smiles": "O=C(Oc1cccc2cccnc12)c1ccccc1", "growth": "101% and 104%"}
{"smiles": "N#CSCc1ccc(Cl)c(CSC#N)c1", "growth": "28.2%"}
{"smiles": "CNc1ccc(N)cc1", "growth": "107%"}
{"smiles": "Cc1ccc(C(=Nc2ccccc2)N=P(c2ccccc2)(c2ccccc2)c2ccccc2)cc1", "growth": "-70.9% (active)"}
{"smiles": "COc1cc(/C=C/C(C)=O)ccc1O", "growth": "90% and 92.7%"}
{"smiles": "C[n+]1c(/C=C/c2ccc([N+](=O)[O-])cc2)ccc2ccccc21", "growth": "80.8%"}
{"smiles": "O=C1OCc2cccc3cccc1c23", "growth": "104%"}
{"smiles": "O=C(Nc1ccccc1)c1cc(Cl)ccc1O", "growth": "47%"}
{"smiles": "O=C1c2ccccc2C(=O)c2sc(Nc3cccc(Cl)c3)nc21", "growth": "24.6%"}
{"smiles": "CCC(=O)Sc1ccccc1C(=O)Nc1ccc(Cl)cc1", "growth": "64.9%"}
{"smiles": "CC(C)(C)CC(C)(C)c1ccc(OCCSC(=N)N)cc1", "growth": "32.8%"}
{"smiles": "COc1cc(NS(C)(=O)=O)ccc1Nc1c2ccccc2nc2ccccc12", "growth": "48.6% [2.5 µM]"}
{"smiles": "c1ccc2c(c1)Nc1cc3ccccc3cc1N2", "growth": "44.2%"}
{"smiles": "CN(C)C(=O)SC1=C(c2c(Cl)cccc2Cl)C(=O)c2ccccc21", "growth": "99.4%"}
{"smiles": "N#CC1C(=O)SC2c3ccccc3C(=O)c3ccccc3C12", "note": "(stereo not given)", "growth": "96.6%"}
{"system": "KM12 colon", "test": "NCI-60 one-dose screen, 48 h (100 = growth as untreated, 0 = no growth, -100 = all killed)", "settings": "100 µM", "procedure": "as §1, §2, §3, §4", "units": {"growth": "%"}}
{"smiles": "O=C(O)c1c(Cl)c(Cl)c(Cl)c(Cl)c1-c1c2cc(I)c(=O)c(I)c-2oc2c(I)c(O)c(I)cc12", "growth": 67.9}
{"smiles": "COc1ccc(-c2cscc2N)cc1", "growth": 21.1}
{"smiles": "CN(C)C(=O)c1ccc(SC(=S)NCc2ccccc2)cc1", "growth": 25.5}
